14-3-3g Raf: modulators of human 14-3-3 gamma - Raf peptide interaction. P61981. 160,000 compounds, 0.19% hits. inhibition, % at 40 µM. FP, 14-3-3gamma / TMR-pS259-Raf peptide binding; in the data active = inhibition above about 30%
A number is an active result; n = inactive. This excerpt belongs to a sample that is enriched for hits.

SMILES | 14-3-3g Raf
Cc1ccc2c(c1)c1ncnc3c1n2-c1cc(C#N)c(C#N)cc1S3 | n
CN1C(=O)C(Cc2ccccc2[N+](=O)[O-])C(=O)N(C)C1=O | n
NC1(c2cccc(Cl)c2)CCC1 | n
CCOC(=O)C1=C(C)OC(N)=C(C(=O)OC(C)C)C12C(=O)Nc1ccccc12 (stereo not given) | n
O=C(CN1C(=O)CN=C(c2ccccc2)c2ccccc21)NCC1CCCO1 (stereo not given) | n
CN(N=O)c1ccc(O)c(O)c1 | 40.1
C#CCN(C)C(C)Cc1ccccc1 (stereo not given) | 35.4
Cc1ccc(-n2c(C=Cc3ccccc3Cl)nc3ccccc3c2=O)cc1 | n
O=c1[nH]c(=O)n(CCc2ccccc2)c(O)c1C=NCCN1CCNCC1 | n
CN1C(=O)C(Cc2cccc3ccccc23)C(=O)N(C)C1=O | n
CC12CN3CC(C)(CN(C1)C31CCCCC1)C2=O | n
CCOc1ccc(-n2c(O)c(C=NCCN3CCNCC3)c(=O)[nH]c2=O)cc1 | 33.9
Cc1ccc(-n2c(O)c(C=NCCN3CCOCC3)c(=O)[nH]c2=O)cc1 | n
O=[N+]([O-])c1c(NCCO)ccc2nonc12 | n
COc1cc(OC)c(OC)cc1CC1C(=O)N(C)C(=O)N(C)C1=O | 66
CCOC(=O)C1C2NC(=S)N(c3ccccc3OC)C1(C)Oc1c(OC)cccc12 (stereo not given) | n
COc1cc(CC2C(=O)N(C)C(=O)N(C)C2=O)ccc1OCc1ccccc1 | n
CCOC(=O)C1C2NC(=S)N(CCc3ccccc3)C1(C)Oc1c(OCC)cccc12 (stereo not given) | n
CCC1(C(=O)c2ccccc2)C2c3cc(Br)ccc3OC(=O)C21C(=O)OC (stereo not given) | n
CC(C)CCNC(=O)CN1C(=O)C(CC(C)C)N=C(c2ccccc2)c2ccccc21 (stereo not given) | n

Source: PubChem BioAssay (Emory University Molecular Libraries Screening Center)
